Screening data deposited in PubChem by Bradner/Qi Labs at DFCI.
Shown is part of a subset that was picked to be rich in hits.
CBX7 inh – CBX7 chromodomain binding inhibitors, primary screen, biochemical, AlphaScreen; AlphaScreen His6-CBX7 / biotin-H3K27me3 peptide binding; active compounds read low; normalised signal (fraction of DMSO) (concentration not given with the values); 1.1% of 66,000 active; in the data active means normalised signal below about 0.5
Target sequence (O95931 whole entry, looked up): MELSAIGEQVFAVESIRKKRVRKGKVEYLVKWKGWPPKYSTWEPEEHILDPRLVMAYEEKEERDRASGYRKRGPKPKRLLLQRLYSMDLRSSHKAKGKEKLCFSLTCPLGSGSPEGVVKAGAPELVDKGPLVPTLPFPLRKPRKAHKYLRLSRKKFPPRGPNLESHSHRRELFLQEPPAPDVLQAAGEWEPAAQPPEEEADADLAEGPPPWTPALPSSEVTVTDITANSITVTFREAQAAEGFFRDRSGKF
* = called active by the depositor.

SMILES	CBX7 inh
c1ccc(-c2csc(Nc3ccccn3)n2)cc1	0.97
Cn1cnc2cc(NCc3ccc(Br)cc3)ccc21	0.91
c1ccc(C(Cc2nc(-c3cccnc3)no2)c2ccccc2)cc1	0.93
COc1ccc(C)cc1S(=O)(=O)NCCc1c(C)[nH]c2ccc(F)cc12	1
CN(CCc1ccccn1)C(=O)c1cc2nc(-c3ccc(F)cc3)cc(C(F)(F)F)n2n1	1
COc1ccccc1N1CCN(C(c2cccs2)C(C)NS(=O)(=O)c2ccc(C)cc2)CC1 (stereo not drawn)	0.72
CC(C)(C)n1cnc2cc(NCc3ccncc3)ccc21	0.96
COCCCNC(=O)C1CCC(=O)N(c2ccc(OC)cc2)C1c1ccc(OC)cc1 (stereo not drawn)	1.1
O=S(=O)(c1ccccc1)c1nc(-c2ccccc2F)oc1N1CCCCCC1	0.98
CC(=O)N1c2cc(Br)ccc2NC(=O)CC1C (stereo not drawn)	1
CCCCNC(=O)CC(C(=O)N1CCc2ccccc21)n1ccnc1 (stereo not drawn)	1
O=C(Nc1ccc(C(F)(F)F)cc1)c1cnc2sccn2c1=O	1.1
COc1ccc(OCc2nc3ccccc3n2Cc2ccc3ccccc3c2)cc1	0.94
O=S(=O)(c1ccc(-c2csc(Nc3ccc4c(c3)OCO4)n2)cc1)N1CCCCC1	0.84
CN(Cc1ccccc1)c1oc(COc2ccccc2F)nc1C#N	0.42*
CCC(=O)N1CCc2cc(S(=O)(=O)N3CCOCC3)ccc21	1.1
O=C(Nc1ccc(S(=O)(=O)Nc2nccs2)cc1)c1cnc2n(c1=O)CCS2	1
Cc1ccnc(N2C(=O)c3ccccc3C2Nc2ccc(C)c(C)c2)c1 (stereo not drawn)	1
c1ccc(C(c2ccccc2)c2nc(-c3cccnc3)no2)cc1	0.32*
CCN1CCN(c2ncc(C(=O)NCc3cccnc3)c3ccccc23)CC1	1.4
O=C(O)c1ccc(Nc2nc(-c3ccccc3)cs2)cc1	0.86
Cc1nnc(NC(=O)c2ccc(S(=O)(=O)N(C)Cc3ccccc3)cc2)o1	0.0081*
CCOC(=O)c1nnn(-c2nonc2N)c1CSc1cccc2cccnc12	0.99
CCn1c(COc2cccc3cccnc23)nnc1SCC(=O)OC	0.98
COc1ccc(CCNC(=O)C(=O)NCCc2c[nH]c3ccccc23)cc1OC	0.87
SMILES	CBX7 inh
Cc1ccccc1-c1nc(CN2CCCC(C(=O)NCCN3CCCC3)C2)c(C)o1 (stereo not drawn)	0.92
O=C(Nc1nnc(-c2ccc(F)cc2)o1)c1ccc(S(=O)(=O)N2CCCC2)cc1	0.013*
Cc1cc(C)cc(N2C(=O)C3C(C2=O)C2C=CC3C23CC3)c1 (stereo not drawn)	1
COCCN(CCOC)S(=O)(=O)c1ccc(C(=O)Nc2nc(-c3ccncc3)cs2)cc1	1
CC(C)(CC(=O)N1CCN(Cc2ccc3c(c2)OCO3)CC1)CC1=NS(=O)(=O)c2ccccc2N1	1
COc1ccc(-c2cn(-c3ccc(C)c(Cl)c3)c(=O)[nH]2)cc1OC	1
Cc1nnc(NC(=O)c2ccc(S(=O)(=O)N3CCCc4ccccc43)cc2)o1	0.034*
CCOc1ccccc1CN(CCc1ccc2c(c1)OCO2)Cc1ccccn1	0.069*
COc1ccc(NC(=O)CC2C(=O)N(c3ccccc3)C(=O)N2Cc2ccc3c(c2)OCO3)cc1 (stereo not drawn)	0.86
COc1ccc(Nc2ncc(C(=O)Nc3ccc(F)cc3Cl)c3ccccc23)cc1	1
CCc1ccc(C(=O)CC2(O)C(=O)N(Cc3ccccc3C)c3ccccc32)cc1 (stereo not drawn)	0.45*
c1ccc(Nc2c(-c3ccccn3)nc3ccccn23)cc1	0.24*
Cc1ccc(-c2cc(C(F)F)n3ncc(C(=O)NCCc4ccc(Cl)cc4)c3n2)cc1	0.98
O=C(NCC1COc2ccccc2O1)c1cnn2c(C(F)(F)F)cc(-c3cccs3)nc12 (stereo not drawn)	0.96
CCN(CC)S(=O)(=O)c1ccc(C(=O)Nc2nnc(C(C)C)s2)cc1	1.1
CCc1nnc(NC(=O)CSc2nnc(Cc3cc(=O)[nH]c(=O)[nH]3)n2-c2ccccc2)s1	0.85
CC(NC(=O)c1cc2c(s1)CS(=O)(=O)C2)C12CC3CC(CC(C3)C1)C2 (stereo not drawn)	1
c1ccc(-c2nc3c4ccccc4nc(NCc4cccnc4)n3n2)cc1	1
COc1ccc(C(NC(=O)CC(C)C)c2ccc3cccnc3c2O)cc1OC (stereo not drawn)	0.061*
Cc1ccc(C)c(-c2[nH]c(-c3ccc(O)cc3)nc2-c2ccccc2)c1	0.58
Cc1ccccc1OCc1nc(C#N)c(NCCCn2ccnc2)o1	0.89
CCCCN(C)S(=O)(=O)c1ccc(C(=O)Nc2nc(-c3ccccn3)cs2)cc1	0.098*
COc1ccc(-c2cc3ccccc3n2CC(O)CN2CCCCC2)cc1 (stereo not drawn)	0.86
Cc1cccc(Nc2nc(-c3c(C)nc4ccccn34)cs2)c1	1
COc1ccc(N2CCC(CNC(=O)Nc3ccccc3)C2)cc1 (stereo not drawn)	0.77
SMILES	CBX7 inh
O=C(Nc1ccc(Br)cc1)c1nc[nH]c1C(=O)O	0*
CCOC(=O)c1cnc2ccc(C)cc2c1Nc1ccc(N2CCOCC2)cc1	0.89
O=S(=O)(c1ccccc1)c1nc(-c2ccccc2F)oc1N1CCCCC1	0.49*
COc1ccc(Cl)cc1N1CC(c2nc3ccccc3n2CCOc2cccc(C)c2)CC1=O (stereo not drawn)	1
CCN(CCCNC(=O)c1cn(C)c(=O)c2c1c1ccccc1n2C)c1cccc(C)c1	0.96
O=C(NCCCn1ccnc1)C(=O)NCCc1ccccc1	1.2
O=C(Nc1nccs1)c1ccc(S(=O)(=O)N2CCOCC2)cc1	1.1
CCCNC(=O)CN1C(=O)COc2ccc(S(=O)(=O)N(CC)CC)cc21	1.1
CCN(CCCNC(=O)CN1C(=O)COc2ccc(C(C)(C)C)cc21)c1cccc(C)c1	0.27*
Cc1ccc2nsnc2c1NC(=O)c1cc(Br)ccc1Cl	1
O=C(O)c1ccccc1OCC(O)Cn1cnc2ccccc21 (stereo not drawn)	1
CC(=O)Nc1ccc(NS(=O)(=O)c2cccc3cccnc23)cc1	1
CCCN(CCC)S(=O)(=O)c1ccc(C(=O)Nc2nnc(-c3cccs3)o2)cc1	0.93
COc1cc2c(cc1OC)C1C(C(=O)Nc3ccc(Cl)cn3)c3ccccc3C(=O)N1CC2 (stereo not drawn)	0.93
COc1ccc(Nc2nc(-c3ccccc3Cl)nc3ccccc23)cc1	1.1
Cc1nnc(NC(=O)c2ccc(S(=O)(=O)N(C)c3ccccc3)cc2)o1	0.78
CCOc1nc(-c2ccccc2Cl)c2cc(Br)ccc2n1	1
O=c1nc(-c2ccccc2)c2cc(Br)ccc2[nH]1	0.95
CCOC(=O)c1ccc(Nc2nnc(C(C)(C)C)c(=O)[nH]2)cc1	0.5*
COc1ccc(-c2[nH]c(-c3cccc(OC)c3)nc2SCC(=O)Nc2ccccc2)cc1	0.79
CCOc1ccc(-c2cc(C)nc(-c3ccc(OCC)cc3)c2)cc1	1.3
CCc1ccc(CNc2ccc3c(c2)ncn3C)cc1	0.53
CCCCN1CCCc2cc(CN(CCCN3CCOCC3)C(=O)Nc3ccc(C)c(C)c3)ccc21	0.22*
CCCCOc1cccc(-c2nc3c(C(=O)OC)c[nH]n3c2NC2CCCCCC2)c1	0.46*
CCCCOc1ccc(-c2nc3ncccn3c2NC2CCCC2)cc1	0.91
Cc1ccc(NC(=O)CSCc2cnn(-c3ccccc3)c2-n2cccc2)cc1C	1.1
CC(=O)N1CCc2cc(S(=O)(=O)Nc3cccc(C)c3)ccc21	0.8
